From PubChem BioAssay AID449762 (Southern Research Specialized Biocontainment Screening …, 2010) come the findings set out here.

The structures appear in SMILES notation. Hit rate of the full screen: of about 330,000 compounds, about 1,900 (0.58%) were called active. About 4% were inconclusive and are not listed. These entries were drawn from the full list. Potency and affinity values are given separately. Values without a mark were called inactive. No stated cut-off is given here; in the data, inconclusive means inhibition above about 70% without an active follow-up result; inactive means below that.

This test in a line: M. tuberculosis growth inhibition, HTS (AID 449762).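 Further: bacterial growth assessed after seven days of incubation.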 Particulars: M. tuberculosis H37Rv growth inhibition, 7H9 media; at 25 µM; active compounds read high.
`NCCCn1c(C(=O)c2ccc(Cl)cc2)c2ccc(C(F)(F)F)cc2[n+]1[O-]`: the inhibition is 1.61%.
Under `NC(=O)CCCn1c(C(=O)c2ccc(Cl)cc2)c2ccc([N+](=O)[O-])cc2[n+]1[O-]` stands -3.8%.
Under `COc1ccc(CCN2CC(C(=O)NCc3ccco3)CC2=O)cc1OC` (stereo unspecified) stands -1.89%; under `CCN1CCN(c2ccc(S(=O)(=O)N3CCOCC3)cc2NC(=O)COc2ccc(F)cc2Cl)CC1`, 2.58%; under `C[C@H](NC(N)=O)C(=O)Nc1ccc(OCc2ccccc2)cc1`, 2.2%.
As to `C/C(=N\NC(=O)c1ccc(C)cc1C)c1ccc2c(c1)Nc1ccccc1S2`, the inhibition was 7.51%.
For `C/C(=N\NC(=O)c1ccccc1F)c1ccc2c(c1)Nc1ccccc1S2` the value was -0.8%; for `O=C1C=C(c2cccc3c2sc2ccccc23)C[C@@H](c2ccc(Cl)cc2)C1`, -0.695%; for `CSc1ccc(/C=C/C(=O)Nc2ccccc2)cc1`, 10.6%.
For `CCCC(=O)Nc1ccc(C(N)=O)cc1` the value was -1.73%.
Under `CSc1nsc(SCC(=O)NC2CCCCC2)n1` stands 66.1%.
Regarding `Cc1nnc(SCC(=O)N2CCCCC2)s1`, the inhibition is -0.73%.
For `COc1cc(OC)c(C(=O)OCC(=O)Nc2c(C)n(C)n(-c3ccccc3)c2=O)cc1OC` the value was 1.54%; for `O=C1NC[C@H](c2ccccc2)N(CC2CCCCC2)C1=O`, -2.23%; for `C/C(=N\Nc1ccc([N+](=O)[O-])cc1)c1ccc(N)cc1`, -12.2%.
As to `C/C(=N\Nc1ccccc1)c1cccc(N)c1`, the inhibition was -1.02%.
As to `Cn1cnc(S(=O)(=O)N2CCN(c3ccc(Cl)cc3)CC2)c1`, the inhibition was 1.05%.
Under `CC(C)COC(=O)Nc1ccccc1C(=O)N1CCOCC1` stands -0.44%.
Under `Cc1ccc(N(Cc2cc3ccccc3[nH]c2=O)S(C)(=O)=O)cc1` stands -5.78%.
Under `O=c1[nH][nH]c(-c2ccccc2O)c1C(C[N+](=O)[O-])c1ccccc1` (stereo unspecified) stands 25.6%; under `Cc1[nH]c2ccccc2c1C(C[N+](=O)[O-])c1cccc(O)c1` (stereo unspecified), 0.72%.
Turning to `O=C(N/N=C/c1ccco1)c1cc(-c2cccc(Br)c2)nc2ccccc12`, the inhibition was 5.09%.
Regarding `CCNC(=S)/N=C(\N)Nc1nc(C)c2cc(C)ccc2n1`, the inhibition is 26.4%.
With `CCOc1ccc2nc(N/C(N)=N/C(=S)Nc3ccc(C)c(C)c3)nc(C)c2c1`, the inhibition was 39.5%.
For `CCOc1ccc2nc(N/C(N)=N/C(=S)Nc3ccc(OC)cc3)nc(C)c2c1` the value was 1.27%.
Under `Cc1cccc(NC(=S)/N=C(\N)Nc2nc(C)c3cc(C)ccc3n2)c1` stands 8.71%.
Turning to `COc1ccc(N2CCN(C(=O)c3cc4cc(Cl)ccc4[nH]3)CC2)cc1`, the inhibition is -7.94%.
Under `COc1ccc(Cl)cc1NC(=O)CN1CCCCCC1` stands -5.19%.
For `Cc1ccc(S(=O)(=O)CC(=O)N2CCN(c3ccc(F)cc3)CC2)cc1` the value was -10.4%; for `O=c1c2ccccc2c(=O)n2n1Cc1ccccc1C2`, 0%; for `CCC1CSC(Nc2ccc(C(=O)/C=C/c3ccc(Oc4ccccc4)cc3)cc2)=N1` (stereo unspecified), 4.72%.
Regarding `Cc1cccc(/C=C/C(=O)c2ccc(N3CCOCC3)cc2)c1`, the inhibition was -1.54%.
For `Cc1ccc(N(CC(O)CN2C(=O)NC(C)(C)C2=O)S(=O)(=O)c2ccc([N+](=O)[O-])cc2)cc1` (stereo unspecified) the value was 0.97%; for `COC(=O)c1cc(C(=O)OC)[nH]n1`, -0.31%; for `COc1ccccc1NC(=O)N1CCCC1C(=O)NCc1ccccc1Cl` (stereo unspecified), 3.2%.
Under `Cc1ccc(S(=O)(=O)/N=C(\CN2CCCCC2)N2CCOCC2)cc1` stands -3.15%.
For `Cc1ccc(S(=O)(=O)/N=C(\CN2CCOCC2)N2CCOCC2)cc1` the value was 2.72%; for `CC(=O)c1c(C)[nH]c(C(=O)CSc2nc3ccccc3c(=O)n2CCCO)c1C`, 10.8%; for `O=C(NC1CCOCC1)C1CCC(=O)N(Cc2ccc(Cl)cc2)C1` (stereo unspecified), -7.32%.
As for `Cc1ccc(C(=O)C2CCOC(C)(C)C2)cc1` (stereo unspecified), the inhibition was -6.79%.
For `Cc1ccc(-c2csc(N3CCC[C@@H]3C(=O)NCCn3c(-c4ccncc4)nc4ccccc43)n2)cc1` the value was 58.4%.
Under `Cc1ccc(-c2csc(NCCn3c(-c4ccncc4)nc4ccccc43)n2)cc1` stands -3.83%; under `COc1cc2c(cc1OC)CN(C1CCC(C)CC1)CC2` (stereo unspecified), 8.03%.
Under `CC(C)N=C(NC#N)SCc1ccccc1F` stands -3.3%.
With `COc1ccc(CCNc2nc(C)nc3c2oc2ccccc23)cc1OC`, the inhibition was 2%.
For `CCNc1nc(C)nc2c1oc1ccccc12` the value was 2.03%; for `COc1ccccc1NS(=O)(=O)c1cccc(C(=O)NN)c1`, -5.02%.
For `COc1cc(NC(=O)Cc2ccc([N+](=O)[O-])cc2)c(C(=O)O)cc1OC` the value was 20.1%; for `COc1cc(C(=O)/C=C/c2cccnc2)ccc1O`, 52.2%; for `O=C(/C=C/c1cccnc1)c1ccc(O)cc1`, 2.21%.
For `CN(C)c1ccc(C(=O)/C=C/c2cccnc2)cc1` the value was -3.39%; for `O=C(/C=C/c1cccnc1)c1ccccc1O`, 4.14%; for `Cc1ccc2nc(-c3ccc(NC(=O)CCS(=O)(=O)c4ccccc4)cc3)sc2c1`, 1.52%.
Regarding `O=C(CN(Cc1ccco1)C(=O)CNS(=O)(=O)c1ccccc1)NCc1ccccc1`, the inhibition was 0.41%.
As to `Cc1ccc(N2C(=O)C3C4C=CC(CNC(=S)Nc5ccc(Cl)cc5)(O4)C3C2=O)cc1` (stereo unspecified), the inhibition was 0.99%.
Under `Cc1ccc(NC(=O)Nc2ccc3c(c2)CCC3)c(C)c1` stands -10.3%; under `Cc1ccc2[nH]c3nc(N/N=C/c4cccc(O)c4)nnc3c2c1`, 3.58%; under `O=Nc1ccc(NOC(=O)c2ccccc2)cc1`, 14%.
Under `Cc1ccc(C(=O)ONc2ccc(N=NC(=O)c3ccccc3O)cc2)cc1` stands 2.47%; under `CCCn1c(C)cc(C(=O)CN2C(=O)c3cccc(N)c3C2=O)c1C`, -10%; under `COc1ccc(-c2[nH]ncc2N=Nc2ccccc2)cc1`, 8.09%.
For `Oc1ccc(Cl)cc1N=Nc1ccccc1` the value was -8.24%.
Take `CCOC(=O)c1[nH]c2ccccc2c1NC(=O)c1ccc(Br)o1`: the inhibition is -1.61%.
As for `CN(C)c1ccc(/C=C/c2cc[n+](C)cc2)cc1`, the inhibition is 7.78%.
For `CN(C)c1ccc(/C=C/c2cccc[n+]2[O-])cc1` the value was 1.21%; for `Cc1cc(C(=O)OCC(=O)Nc2cccc(F)c2)c(C)n1C1CC1`, 0.41%; for `CCN(CC)CCn1c(SCC(=O)Nc2ccc(F)cc2)nc2c(sc3ccccc32)c1=O`, 4.95%.
Under `CCN(CC)CCn1c(SCC(=O)NCc2ccccc2)nc2c(sc3ccccc32)c1=O` stands 6%.
For `COCCn1c(-c2ccccc2)cc(C(=O)O)c1C`, the inhibition is 6.01%.
For `COc1ccc(CNC(=O)Nc2ccc(C)c(C)c2)cc1` the value was -5.48%.
Under `CC(=O)NC(=S)Nc1ccc(NC(=O)COc2ccc(Cl)cc2Cl)cc1` stands 0.45%; under `CC(=O)Nc1ccc(NC(=O)COc2ccc(Cl)cc2Cl)cc1`, -0.58%; under `COC(=O)c1ccc(NC(=O)Cn2nc(SC)n(N)c2=S)cc1`, -4.09%.
Under `Cn1nc([N+](=O)[O-])nc1Sc1ccc(Cl)cc1` stands 0.18%.
For `Cc1ccc(Sc2nc([N+](=O)[O-])nn2C)cc1`, the inhibition was 6.48%.
For `CC(=O)Nc1ccc(CN2CCN(CCc3ccccc3)C(CCO)C2)cc1` (stereo unspecified) the value was -3.1%; for `Cc1ccc(O)c(C=Nc2cc(C)ccc2O)c1`, -4.69%; for `CCCCS/C(N)=N/N=C/c1ccccc1O`, 1.14%.
Under `COc1ccc(CCNc2nc(-c3ccc(O)cc3)cs2)cc1OC` stands 3.36%; under `C=CCCC(=O)N1CCCC(C(=O)c2cccc(OC)c2)C1` (stereo unspecified), 5.01%.
For `OC(CN1CCN(c2ccccc2)CC1)Cn1c2ccccc2c2ccccc21` (stereo unspecified) the value was 14.7%; for `CN1CCN(CC(O)Cn2c3ccccc3c3ccccc32)CC1` (stereo unspecified), 6.36%; for `Cc1noc(C)c1COC(=O)c1ccc2c(c1)S(=O)(=O)c1ccccc1C2=O`, -4.63%.
`Brc1ccc2c(c1)C(c1cccs1)=NNC(c1cccnc1)=N2`: the inhibition was 1.73%.
For `NC(=O)CC(NC(=O)Cc1ccc(Br)cc1)c1ccc(N2CCN(c3ccccn3)CC2)c([N+](=O)[O-])c1` (stereo unspecified) the value was 2.89%.
In the case of `C[C@H](CO)N1C[C@H](C)[C@@H](CN(C)S(C)(=O)=O)Oc2c(NC(=O)C3CC3)cccc2C1=O`, the inhibition is 1.46%.
For `CC(C)SC1=NC(C)(C)C=C(/C=C/c2ccc(Cl)cc2Cl)N1` the value was 23.8%.
Under `CCSC1=NC(C)(C)C=C(/C=C/c2ccc(Cl)cc2Cl)N1` stands 46.6%; under `COc1ccc(C(=O)Nc2cccc([N+](=O)[O-])c2)cc1Br`, -1.62%.
For the compound `COc1nccc(-c2ccc(F)cc2)c1C#N`, the inhibition is 6.03%.
Under `COc1ccc2c(c1)[nH]c1c(C)nccc12` stands 34.6%; under `COc1ccc2[nH]c3c(Cl)ncnc3c2c1`, -0.24%; under `COc1ccc(NC(C)C(=O)N/N=C/c2c(O)ccc3ccccc23)cc1` (stereo unspecified), -2.98%.
In the case of `CN(C)S(=O)(=O)N1CCCN(S(=O)(=O)N(C)C)CC1`, the inhibition is -7.77%.
Under `Cc1ccc(NC(=O)Cc2ccc(Cl)cc2)cc1S(=O)(=O)N1CCCCCC1` stands -4.17%.
Under `CCCCC(=O)Nc1ccc(C)c(S(=O)(=O)N2CCCCCC2)c1` stands -1.76%.
